From PubChem BioAssay (EPA / NIEHS) come the findings set out here.

Values joined by “and” are separate entries in the source; they are usually repeats but may differ in a detail not shown here. Identical values can stand only once. More than one record can exist for a structure, and the calls need not agree. Active and inactive are the calls of the source. Rule for the calls: active = hit-call score of the fitted dose curve at least 0.9, where 1 is the maximum; inactive = score below 0.9.

Usually AC50 stands for the concentration at which the activity in the assay is half-maximal.

Read-out in this experiment: Matrix Metallopeptidase 1 (MMP1), MMP1 (gene 4312)
The experiment can be described thus: BSK_BE3C_MMP1: BioMAP Diversity Plus: BE3C Assay for Matrix Metallopeptidase 1 (MMP1) Biomarker Activity (AID 2283024). The note with it: primary human bronchial epithelial cells; actives raise or lower the signal. Here is the method: BSK_BE3C is a cell-based, multiplexed-readout assay that uses bronchial epithelial cell, a human lung primary cell, with measurements taken at 24 hours after chemical dosing in a 96-well plate.BSK_BE3C_MMP1 is an assay component measured in the BSK_BE3C assay. It measures MMP-1 antibody related to regulation of gene expression using ELISA technology.Data from the assay component BSK_BE3C_MMP1 was analyzed into 1 assay endpoint. This assay endpoint, BSK_BE3C_MMP1, was analyzed with bidirectional fitting relative to DMSO as the negative control and baseline of activity. Using a type of binding reporter, gain or loss-of-signal activity can be used to understand changes in the signaling as they relate to the gene MMP1. Furthermore, this assay endpoint can be referred to as a primary readout, because this assay has produced multiple assay endpoints where this one serves a signaling function. To generalize the intended target to other relatable targets, this assay endpoint is annotated to the protease intended target family, where the subfamily is matrix metalloproteinase.
The levels of cell surface (or secreted, indicated by the prefix "s") biomarker endpoints were measured by ELISA. Overt cytotoxicity to cells in confluent adherent cultures (all systems other than the BT system) was assessed by measuring total protein levels using sulforhodamine B (SRB) staining in parallel cultures at the time of biomarker measurements, indicated as SRB endpoints. For proliferation assays for adherent cell types, individual cell types are cultured at sub-confluence and relative cell numbers quantified by SRB staining at time points optimized for each system (48 h: 3C and CASM3C systems; 72 h: BT and HDF3CGF systems; 96 h: SAg system). SRB was performed by staining cells with 0.1% SRB after fixation with 10% TCA and reading wells at 560 nm.Viability and proliferation of PBMC (T cells) was quantified by Alamar Blue reduction for the SAg and BT systems. For PBMC viability (referred to as PBMC Cytotoxicity within the assay endpoint names), cells were plated (75,000/well in a 96-well plate) and then chemical samples added for 1 h before addition of activators, SEB and TSST-1 (20 ng/mL final concentration each). Cells were incubated for 90 h. Then, Alamar Blue (20 uL/well) (Invitrogen, Cat DAL1100) was added for 6 h, and the plates were read with a fluorescence microplate reader at 546/580 nm (excitation/emission). For PBMC proliferation, cells were plated and activated as above but incubated for only 16 h prior to addition of Alamar Blue. Plates were read after 6 h.
Consider `Cc1ccc(N)c(N)c1`, for which the outcome was inactive.
On the same count and under the same terms, the value for `Brc1ccc(Oc2ccccc2)cc1` was “inactive”.
The same measure, in the same setting: then `O=C(Oc1ccc(Br)cc1)N1CCN2CCC1CC2`, with “inactive”; and `CC(C)COC(=O)c1ccccc1C(=O)OCC(C)C`, with “inactive”.
The same measure, in the same setting: then `OCCCl`, with “inactive”; and `N#CC(Br)(Br)C(N)=O`, with “inactive”; and `CC(C)(C)C(O)(CCc1ccc(Cl)cc1)Cn1cncn1` (stereo not given), with “inactive”.
For the compound `CCCSC(=O)N(CCC)CCC`, the result was inactive.
As for `CN(C)C(=O)Nc1ccc(Cl)cc1`, the outcome was inactive.
The same measure, in the same setting: then `CS(=O)(=O)NC(=O)c1cc(Oc2ccc(C(F)(F)F)cc2Cl)ccc1[N+](=O)[O-]`, with “inactive”; and `Clc1ccc(Cl)c(Cl)c1`, with “inactive”.
For the compound `O=C(O)C1C2CCC(O2)C1C(=O)O` (stereo not given), the result was inactive.
Regarding `O=Cc1ccco1`, the result was inactive.
`Oc1ccccc1Cl`: the result was inactive.
Consider `Clc1ccc(C(c2ccc(Cl)cc2)C(Cl)Cl)cc1`, for which the half-maximal activity concentration (AC50) was 13.7 µM (active).
Take `COP(=S)(OC)SCN1C(=O)c2ccccc2C1=O`: the outcome was inactive.
On to `CCCCCOC(=O)c1ccccc1C(=O)OCCCCC`, for which the result was inactive.
Still for that read-out and setting: then `CC(C)(O)c1cnn2c(-c3ccc(F)c(-c4c(F)cccc4C#N)c3)cnc2n1`, with “inactive”; and `Nc1ccc(N=Nc2ccccc2)cc1`, with “inactive”; and `Nc1cc(Cl)cc(C(=O)O)c1Cl`, with “inactive”.
Same read-out and setting: then `O=[N+]([O-])C(Br)(CO)CO`, with “inactive”; and `CCCCOC(=O)c1ccccc1C(=O)OCc1ccccc1`, with “inactive”; and `CCCCCCCCOC(=O)c1ccc(C(=O)OCCCCCCCC)c(C(=O)OCCCCCCCC)c1`, with “inactive”.
`C=CCc1ccc2c(c1)OCO2`: the result was inactive.
In the case of `ClCCOCCCl`, the result was inactive.
On to `Cn1cc(-c2ccccc2)c(=O)c(-c2cccc(C(F)(F)F)c2)c1`, for which the outcome was inactive.
Same read-out and setting: the value for `[As]#[In]` was “inactive”; that for `O=C1CCCO1` was “inactive”; that for `COC(=O)Nc1nc2ccccc2[nH]1` was “inactive”.
Consider `CCCCCCCCn1sccc1=O`, for which the AC50 was 15.1 µM (active).
With `CCNS(=O)(=O)C(F)(F)C(F)(F)C(F)(F)C(F)(F)C(F)(F)C(F)(F)C(F)(F)C(F)(F)F`, the concentration at half-maximal activity (AC50) is 4.99 µM (active) and 11.3 µM (active); the outcome was inactive.
Turning to `CC(C)N(Cc1ccccc1)C(=O)C(C)(C)C`, the outcome was inactive.
Regarding `CN(C)c1ccc(C(=O)c2ccc(N(C)C)cc2)cc1`, the result was inactive.
Still for that read-out and setting: the value for `Nc1ccc(Oc2ccc(N)cc2)cc1` was “inactive”.
The same measure, in the same setting: the value for `c1ccc(N=Nc2ccccc2)cc1` was “inactive”; that for `CN(C)[C@@H]1C(=O)C(C(N)=O)=C(O)[C@@]2(O)C(=O)C3=C(O)c4c(O)cccc4[C@@](C)(O)[C@H]3C[C@@H]12` was “inactive”; that for `C[N+](C)(C)CC1CO1` (stereo not given) was “inactive”.
The same measure, in the same setting: then `ClC1=C(Cl)C2(Cl)C3C(Cl)C=CC3C1(Cl)C2(Cl)Cl` (stereo not given), with “inactive”.
`O=[N+]([O-])c1ccc(Oc2ccc(Cl)cc2Cl)cc1`: the result was inactive.
